# Measurements as given in PubChem BioAssay.
# For part of these data: Measured potencies and affinities stand elsewhere. Active and inactive are the calls of the source. Unless noted, the limit is not given here; nearly all actives have IC50 up to about 0.98 µM.
# Test system: not listed separately
# Test: inhibition of 3D7 malaria parasite growth – strain 3D7 (AID 2306; call rule not given here;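 also: 0% = DMSO wells and 100% = chloroquine plus artemisinin control wells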)
# Conditions: P. falciparum 3D7 erythrocytic growth, LDH absorbance, 72 h; at 2 µM; hits give high values
row,SMILES,growth inhibition
1,COc1cccc(C(=O)NC(c2ccc(Cl)cc2Cl)c2cc(Cl)c3cccnc3c2O)c1 (stereo unspecified),100% (active)
2,O=C(Nc1ccc(N2CCN(C(=O)C=Cc3ccccc3)CC2)c(Cl)c1)c1ccc([N+](=O)[O-])o1,97% (active)
3,CCCN1CCN(CCCNC(=O)c2cc3c(-c4ccc(Cl)cc4)nn(C)c3s2)CC1,88% (active)
4,Cn1nccc1C(=O)NCCNCc1ccc(-c2ccc(-c3nc4ccc(F)cc4[nH]3)cc2)cc1,101% (active)
5,O=C(Nc1ccc(Cl)c(-c2nc3ccccc3[nH]2)c1)c1ccc(-c2ccc(Cl)cc2)o1,89% (active)
6,COc1cc(N(Cc2ccccc2C)S(=O)(=O)Cc2ccccc2[N+](=O)[O-])c(OC)cc1Cl,94% (active)
7,Cc1onc(-c2ccccc2)c1C(=O)Nc1nc(-c2ccccn2)nc2ccsc12,97% (active)
8,N#Cc1cc(C(=O)Nc2ccccc2)c(N)nc1SCC(=O)Nc1ccc(Br)cc1,101% (active)
9,O=C(Nc1ccc(Oc2ccccc2)cc1)N[C@H]1CCN(Cc2ccc(OCCCN3CCCCC3)cc2)C1,103% (active)
10,CCOC(=O)NC1=NC(C)(C)N(OCCCOc2cc(Cl)c(Cl)cc2Cl)C(N)=N1,97% (active)
11,Cc1ccc(/C=C/C(=O)NC2CCC(N3CCC(c4ccccc4C)CC3)CC2)cc1F (stereo unspecified),96% (active)
12,Cc1ccc(CNC(=O)[C@H](CCCN)Nc2cc(C)nc(NCC3CCCCC3)n2)cc1,90% (active)

# Target: Calcium-dependent protein kinase 1 (Plasmodium falciparum (isolate 3D7)) (UniProt P62344)
# Test: PfCDPK1 kinase inhibitors, biochemical, TCAMS library (AID 1159585);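 also: inhibitors leave more ATP so luminescence rises with inhibition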
# Conditions: recombinant PfCDPK1, Kinase-Glo ATP depletion luminescence
# Sequence of Calcium-dependent protein kinase 1 (Plasmodium falciparum (isolate 3D7)) (P62344 whole entry, looked up): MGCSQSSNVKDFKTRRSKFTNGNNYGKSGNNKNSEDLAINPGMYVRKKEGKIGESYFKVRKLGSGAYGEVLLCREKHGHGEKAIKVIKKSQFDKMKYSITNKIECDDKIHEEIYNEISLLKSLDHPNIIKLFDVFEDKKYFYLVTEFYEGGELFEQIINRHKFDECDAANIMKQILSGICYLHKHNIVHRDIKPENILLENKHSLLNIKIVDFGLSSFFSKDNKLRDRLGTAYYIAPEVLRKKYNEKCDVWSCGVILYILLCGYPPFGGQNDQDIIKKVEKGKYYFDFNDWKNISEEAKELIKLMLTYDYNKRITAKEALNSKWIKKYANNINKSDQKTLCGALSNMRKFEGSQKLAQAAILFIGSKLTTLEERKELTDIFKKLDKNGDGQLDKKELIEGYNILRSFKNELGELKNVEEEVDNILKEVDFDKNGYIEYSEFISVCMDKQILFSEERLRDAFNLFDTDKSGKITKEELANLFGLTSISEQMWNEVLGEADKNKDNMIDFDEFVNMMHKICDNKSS
row,SMILES,outcome
1,CC(C)N1CCN(C(CN2CCN(CCCOc3ccccc3-c3ccccc3)CC2)c2ccc(F)cc2)CC1 (stereo unspecified),inactive
2,Cc1cc(OCCCN2CCC(NS(=O)(=O)c3cc(Br)c(Cl)s3)CC2)c2ccccc2n1,inactive
3,Cc1nnsc1C(=O)Nc1ccc(-c2ccc(-c3nc4c(C)cccc4[nH]3)s2)cc1,inactive
4,CN(C)CCCNc1ncnc2c1[nH]c1ccc(Cl)cc12,inactive
5,Cc1cc(N)cc2[nH]c(-c3ccc(N)cc3)nc12,inactive
6,O=C(Nc1cccc(CN2CCN(C(=O)c3cccc(F)c3)CC2)c1)c1cccs1,inactive
7,OCCN1CCN(C(=S)Nc2ccccc2)CC1,inactive
8,CC(=O)Oc1c(C2CCN(CCCCNC(=O)c3ccc(NC(=O)c4ccc(Cl)cc4)cc3)CC2)ccc2ccccc12,inactive
9,CCOC(=O)c1c(CNc2ccncc2)n(C)c2cc(Br)c(OC(C)=O)cc12,inactive
10,O=C(Nc1ccccc1N1CCOCC1)c1ncoc1-c1ccccc1C(F)(F)F,inactive
11,Cc1nc(-c2cccc(Nc3nccc(NCC(O)c4ccc(C(F)(F)F)cc4)n3)c2)cs1 (stereo unspecified),inactive
12,OCc1c(Cl)cc(Cl)cc1CNCCCNc1nc2ccccc2[nH]1,inactive
13,COC(=O)c1cccc(CNCc2cccc(-c3cccc(-c4nc5ccc(F)cc5[nH]4)c3)c2)c1,inactive
14,CC(C)(C)c1ccc(OC(=O)c2ccc(NC(=O)N[C@@H](Cc3ccc(O)cc3)C(=O)NC3CCN(Cc4ccc(O)cc4)C3)cc2)cc1 (stereo partly specified),inactive
15,CN1CCC(N(Cc2ccc(-c3ccc(C(F)(F)F)cc3)cc2)C(=O)Cn2cc(Cc3cnn(C)c3)c(=O)nc2SCc2cccc(F)c2F)CC1,inactive
16,c1ccc2c(CNc3ccnc(NCc4cccc5ccccc45)n3)cccc2c1,inactive
17,O=C(Nc1cccc(CN2CCN(Cc3ccc(O)cc3)CC2)c1)c1cc2ccccc2s1,inactive
18,CC(=O)Nc1ccc(C(=O)Nc2ccc(-c3csc(-c4nc5ccccc5[nH]4)c3)cc2)cn1,inactive
19,CC1(C)N=C(N)N=C(N)N1OCc1ccc(-c2ccccc2)cc1,inactive
20,Cc1ccc2c(NN=Cc3cccc(Cl)c3)cc(C)nc2c1,inactive

row,SMILES,outcome
1,COc1ccc2nccc([C@@H](O)CN3CCC(NCc4cc5cc(C)ccc5s4)CC3)c2c1,inactive
2,Cc1cccc2sc(N(CCCn3ccnc3)C(=O)C=Cc3cccs3)nc12,inactive
3,O=C(NCCCCN1CCC(c2ccc3c(c2OCC(O)c2ccc(Cl)cc2)CCCC3)CC1)c1ccc(-c2ccc(C(F)(F)F)cc2)cc1 (stereo unspecified),inactive
4,OC(CNCCc1ccccc1)Cn1c2ccc(Cl)cc2c2cc(Cl)ccc21 (stereo unspecified),inactive
5,Cc1cc(N(C)C2CCN(CC3CCCCC3)C2)nc(Nc2ccc(Cl)cc2)n1 (stereo unspecified),inactive
6,COc1ccc(CN2CCC(NCc3ccc(C(F)(F)F)cc3)CC2)cc1,inactive
7,O=C(Cc1ccccc1)NC(CCN1CCC(N(C2CC2)S(=O)(=O)c2cccc(C(F)(F)F)c2)CC1)c1ccc(Cl)c(Cl)c1 (stereo unspecified),inactive
8,COc1cccc(C(=O)NC(c2ccc(Cl)cc2Cl)c2cc(Cl)c3cccnc3c2O)c1 (stereo unspecified),inactive
9,O=C(Nc1ccc(N2CCN(C(=O)C=Cc3ccccc3)CC2)c(Cl)c1)c1ccc([N+](=O)[O-])o1,inactive
10,CCCN1CCN(CCCNC(=O)c2cc3c(-c4ccc(Cl)cc4)nn(C)c3s2)CC1,inactive
11,Cn1nccc1C(=O)NCCNCc1ccc(-c2ccc(-c3nc4ccc(F)cc4[nH]3)cc2)cc1,inactive
12,O=C(Nc1ccc(Cl)c(-c2nc3ccccc3[nH]2)c1)c1ccc(-c2ccc(Cl)cc2)o1,inactive
13,COc1cc(N(Cc2ccccc2C)S(=O)(=O)Cc2ccccc2[N+](=O)[O-])c(OC)cc1Cl,inactive
14,Cc1onc(-c2ccccc2)c1C(=O)Nc1nc(-c2ccccn2)nc2ccsc12,inactive
15,N#Cc1cc(C(=O)Nc2ccccc2)c(N)nc1SCC(=O)Nc1ccc(Br)cc1,inactive
16,O=C(Nc1ccc(Oc2ccccc2)cc1)N[C@H]1CCN(Cc2ccc(OCCCN3CCCCC3)cc2)C1,inactive
17,CCOC(=O)NC1=NC(C)(C)N(OCCCOc2cc(Cl)c(Cl)cc2Cl)C(N)=N1,inactive
18,Cc1ccc(/C=C/C(=O)NC2CCC(N3CCC(c4ccccc4C)CC3)CC2)cc1F (stereo unspecified),inactive
19,Cc1ccc(CNC(=O)[C@H](CCCN)Nc2cc(C)nc(NCC3CCCCC3)n2)cc1,inactive
